Measured values published in PubChem BioAssay (NCI).
Where “and” joins values, the source holds several entries; their conditions need not be identical. Identical values can stand only once. The panel holds about 83,000 compounds, 20% with a hit somewhere; the sample as a whole holds those more often.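 A percent growth of 40 corresponds to 60% growth inhibition; 0 means no net growth; -100 means all cells died. Active threshold: below 10.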 A number with no mark means an inactive call. Calls of active or inactive are those of the source.

These molecules were tested on OVCAR-8 ovarian (assay: NCI-60 one-dose screen, 48 h (100 = growth as untreated, 0 = no growth, -100 = all killed)). Settings: 10 µM unless noted.

Compound | growth
OCCCc1ccccc1 | 104%
S=c1nn[nH]n1C1CCCCC1 | 95.4%
CC1=CC(=O)C=CC1=Nc1ccc(N(C)C)cc1 | 85.7% and 52%
Nc1nc(=S)c2[nH]cnc2[nH]1 | 12%
O=c1[nH]c(=S)[nH]n1C(=S)n1[nH]c(=S)[nH]c1=O | 101%
CN(C)C(=N)N=C(N)N | 105%
COc1ccc2nccc(Cl)c2c1 | 108%
COc1ccc(CCn2cnn3c(=O)c4ccccc4nc3c2=O)cc1OC | 104% and 110%
N=C(N=C(N)N)N1CCOCC1 | 105% and 106%
N#CC(=S)Nc1ccc(Cl)c(Cl)c1 | 10.1%
O=C1C(=O)c2ccccc2C(O)=C1CC=C(Cl)Cl | 44.3%
CCOC(=O)C1=C(C)NC(C)=C(C(=O)OCC)C1 | 121% and 96.9%
COc1ccc(CCO)cc1 | 101%
COc1ccc(/C=N/Nc2nc3ccccc3s2)cc1 | 105%
Nc1ccccc1SC1CC(=O)N(c2ccc(I)cc2)C1=O (configuration not stated) | 87.8%
Clc1ccc2c(c1)N(C1CCCN(Cc3ccccc3)C1)c1ccccc1S2 (configuration not stated) | 37.9%
COc1ccc([N+](=O)[O-])cc1OC | 89.6% and 94.5%
NC(=O)Cc1nc(O)cc(=O)[nH]1 | 93.8%

Compound | growth
N=C(N)N1CCc2ccccc2C1 | 89.9% and 103%
Clc1ccc2sc(-c3ccccc3)nc2c1 | 87.9%
COc1cc2oc3cc(=O)cc4oc(-c5ccccc5)cc(c2c2c1CCC(c1ccccc1)O2)c43 (configuration not stated) | 87%
CC(C)(C)C1=CC(=O)C(C(C)(C)C)=CC1=O | 91.5% and 96.5%
Oc1ccc(O)c(-c2ccccc2)c1 | 62.9%
COc1ccc(CCl)c(C)c1OC | 99.3%
CCNC1=CC(=O)c2ncccc2C1=O | 51.9%
O=C1C=CC(=O)N1Cc1ccco1 | 85.6%
CC(C)=NOC(C)C(=O)O (configuration not stated) | 90.2%
Cc1cc2nc3ccc(=[N+](C)C)cc-3sc2cc1N | 4.72% (active) and 7.29% (active)
c1ccc2c[n+](Cc3ccc4ccccc4n3)ccc2c1 | 69%
COc1cc([C@@H]2c3cc4c(cc3[C@H](O)[C@H]3COC(=O)[C@@H]23)OCO4)cc(OC)c1OC | 11.5% and 18.9%
NNC(=O)Nc1ccccc1 | 109%
Cc1nc2c(=O)[nH]c(=S)[nH]c2[nH]c1=O | 103%
Oc1cccnc1CN1CCOCC1 | 93.5% and 95.3%
O=C1c2ccccc2CN1c1ccccc1 | 104%
COC1C(OC(N)=O)C(O)C(Oc2ccc3c(O)c(NC(=O)c4ccc(O)c(CC=C(C)C)c4)c(=O)oc3c2C)OC1(C)C (configuration not stated) | 103%
C/C=C/C(=O)OCCCCCCCCCCCC | 90.5%

Each molecule was assayed on OVCAR-5 ovarian in the same assay as above. Settings: 10 µM unless noted.

Compound | growth
OCCCc1ccccc1 | 97%
S=c1nn[nH]n1C1CCCCC1 | 117%
CC1=CC(=O)C=CC1=Nc1ccc(N(C)C)cc1 | 140% and 83.9%
Nc1nc(=S)c2[nH]cnc2[nH]1 | -30.1% (active)
O=c1[nH]c(=S)[nH]n1C(=S)n1[nH]c(=S)[nH]c1=O | 105%
CN(C)C(=N)N=C(N)N | 115% and 114%
COc1ccc2nccc(Cl)c2c1 | 102%
COc1ccc(CCn2cnn3c(=O)c4ccccc4nc3c2=O)cc1OC | 99.8% and 121%
N=C(N=C(N)N)N1CCOCC1 | 99.3%
N#CC(=S)Nc1ccc(Cl)c(Cl)c1 | 11%
O=C1C(=O)c2ccccc2C(O)=C1CC=C(Cl)Cl | 35.3% and 87.2%
CCOC(=O)C1=C(C)NC(C)=C(C(=O)OCC)C1 | 104% and 92.4%
COc1ccc(CCO)cc1 | 103%
COc1ccc(/C=N/Nc2nc3ccccc3s2)cc1 | 103%
Nc1ccccc1SC1CC(=O)N(c2ccc(I)cc2)C1=O (configuration not stated) | 90.3%
Clc1ccc2c(c1)N(C1CCCN(Cc3ccccc3)C1)c1ccccc1S2 (configuration not stated) | 73.4%
COc1ccc([N+](=O)[O-])cc1OC | 101% and 98.3%
NC(=O)Cc1nc(O)cc(=O)[nH]1 | 109%

Compound | growth
N=C(N)N1CCc2ccccc2C1 | 88.4%
Clc1ccc2sc(-c3ccccc3)nc2c1 | 120%
COc1cc2oc3cc(=O)cc4oc(-c5ccccc5)cc(c2c2c1CCC(c1ccccc1)O2)c43 (configuration not stated) | 106%
CC(C)(C)C1=CC(=O)C(C(C)(C)C)=CC1=O | 109%
Oc1ccc(O)c(-c2ccccc2)c1 | 102%
COc1ccc(CCl)c(C)c1OC | 100%
CCNC1=CC(=O)c2ncccc2C1=O | -53.7% (active)
O=C1C=CC(=O)N1Cc1ccco1 | 62.1%
CC(C)=NOC(C)C(=O)O (configuration not stated) | 101%
Cc1cc2nc3ccc(=[N+](C)C)cc-3sc2cc1N | -57.5% (active) and -0.424% (active)
c1ccc2c[n+](Cc3ccc4ccccc4n3)ccc2c1 | 105%
COc1cc([C@@H]2c3cc4c(cc3[C@H](O)[C@H]3COC(=O)[C@@H]23)OCO4)cc(OC)c1OC | 24.3% and 30.4%
NNC(=O)Nc1ccccc1 | 102%
Cc1nc2c(=O)[nH]c(=S)[nH]c2[nH]c1=O | 109% and 102%
Oc1cccnc1CN1CCOCC1 | 112% and 92.8%
O=C1c2ccccc2CN1c1ccccc1 | 98%
COC1C(OC(N)=O)C(O)C(Oc2ccc3c(O)c(NC(=O)c4ccc(O)c(CC=C(C)C)c4)c(=O)oc3c2C)OC1(C)C (configuration not stated) | 86.8% and 91.4%
C/C=C/C(=O)OCCCCCCCCCCCC | 99.2%
